Laboratory results as given in PubChem BioAssay (NCATS).
Calls of active or inactive are those of the source. How the calls were made is not given here.

Test system: HIV-1 nucleocapsid protein NCp7 (binding to TG oligonucleotide)
Test: HIV Nucleocapsid (AID 346);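 further: potency is for inhibitors that block NC binding and lower polarization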
Conditions: HIV-1 NC / fluorescein-TGTGTGTG probe, fluorescence polarization
In short: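 Fluorescence polarization readout: labelled TG4xF oligo (10 nM) with 100 nM nucleocapsid protein, high-salt (250mM NaCl) Hepes pH 7.5 buffer containing zinc and fresh reducing agents. Compounds added by pin tool; incubation 1 hr, room temperature.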
Potency means the concentration at half of the fitted maximal effect.

**Q.** `COC(=O)N1CCC2(CC1)CCN(c1cccc(-c3ccccc3)c1)CC2` was tested. Which Potency did it give?
**A.** > 20 µM (inactive)

**Q.** Which Potency does the source give for `CN(C)c1ncnc2ccc(-c3ccccc3C(F)(F)F)cc12` here?
**A.** > 20 µM (inactive)

**Q.** Which Potency does the source give for `Cn1cccc1C(=O)N1CCC[C@@]2(CCN(C(=O)Nc3cccc(C#N)c3)C2)C1` here?
**A.** > 20 µM (inactive)

**Q.** `COC(=O)N1CCC2(CCCN(Cc3ccccc3)C2)CC1` was tested. Which Potency did it give?
**A.** > 20 µM (inactive)

**Q.** For `O=C(c1cc(C(F)(F)F)cc(C(F)(F)F)c1)N1CCC2(CCCN(c3ncccn3)C2)CC1`, which Potency is on record?
**A.** > 20 µM (inactive)

**Q.** `COc1ccccc1CNc1ncncc1-c1cccc(NS(C)(=O)=O)c1` was tested. Which Potency did it give?
**A.** > 20 µM (inactive)

**Q.** `COc1cccc(Cn2c(=O)c(CCc3ccccc3)nc3cnc(N(C)C)nc32)c1` was tested. Which Potency did it give?
**A.** > 4 µM (inactive)

**Q.** With `O=C(c1cccc(F)c1)N1CCC2(CCCN(Cc3nccs3)C2)CC1` as the compound, how does the Potency read?
**A.** > 20 µM (inactive)

**Q.** `COc1cccc(-c2cncnc2NCCc2c[nH]c3ccc(OC)cc23)c1` was tested. Which Potency did it give?
**A.** > 20 µM (inactive)

**Q.** With `CN(C)c1ccc(-c2nccc(NCCN3CCOCC3)n2)cc1` as the compound, how does the Potency read?
**A.** > 20 µM (inactive)

**Q.** Which Potency does the source give for `COc1cccc(Cn2c(=O)c(-c3cccs3)nc3cnc(Nc4cccc(OC)c4)nc32)c1` here?
**A.** > 20 µM (inactive)

**Q.** Which Potency does the source give for `CN(C)c1ncnc2ccc(-c3ccoc3)cc12` here?
**A.** > 20 µM (inactive)

**Q.** `Cn1cccc1C(=O)N1CCC2(CC1)CCN(c1ccncc1)CC2` was tested. Which Potency did it give?
**A.** > 20 µM (inactive)

**Q.** `O=c1c(-c2cc(F)cc(F)c2)nc2cnc(N3CCOCC3)nc2n1-c1ccccc1` was tested. Which Potency did it give?
**A.** > 4 µM (inactive)

**Q.** For `CC(=O)NCCNc1cc(-c2ccccc2CN(C)C)ncn1`, which Potency is on record?
**A.** > 20 µM (inactive)
